# Measured values taken from PubChem BioAssay (NCI).
# About 79,000 compounds went through this panel and 15% of them were active in at least one assay; those are over-represented in the sample as a whole. Activity calls are given as the source filed them. Rule as the data show it: active = growth inhibition above about 70%; inactive = the rest. Where a SMILES comes first, the peptide text is derived from it. The star is where a group is joined. Cbz = O=C(OCc1ccccc1)*; Bn = c1ccc(C*)cc1
# Experiment: NCI Yeast Anticancer Drug Screen. Data for the bub3 strain (AID 167)
# Settings: S. cerevisiae bub3 mutant strain, at 50.0 µM, active compounds read high
# Method in brief: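 Growth of a checkpoint-deficient yeast mutant is measured after compound exposure. Values represent inhibition relative to vehicle.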
row,Structure (SMILES),growth inhibition
1,CC(=O)OC/C=C(\C)CC(/C=C(C)/C=C/C1=C(C)CCCC1(C)C)S(=O)(=O)c1ccccc1 (stereo not given),0.2% (inactive)
2,O=c1nc(/C=C/c2ccccc2Cl)cc2n1CCN2CCO,-3.1% (inactive)
3,CCC(=O)Oc1cccc2ccccc12,-24.9% (inactive)
4,Cc1ccc(C)c(NC(=O)Oc2ccc(Br)cc2Br)c1,-1% (inactive)
5,CC1CCCC2C(=O)OC(=O)C12 (stereo not given),-21.1% (inactive)
6,CNNCCCC(=O)NC(C)C,7.8% (inactive)
7,CSc1ccccc1N1C(=O)CSC1=S,-4.1% (inactive)
8,CC(C)([NH-])C[NH-].[Cl][Pt+2][Cl],-3.8% (inactive)
9,O=[N+]([O-])c1ccc(S(=O)(=O)/N=C/c2ccccc2)cc1,14.4% (inactive)
10,O=C(O)CNCc1ccccc1,16.4% (inactive)
11,CCOC(=O)C(Cc1cn(C(C)=O)c2ccccc12)P(=O)(OCC)OCC (stereo not given),1.05% (inactive)
12,O=C1CCC2=NCc3c(ccc4ccccc34)N12,-12.3% (inactive)
13,CC(C)C(NC(=O)C(CSCc1ccccc1)NC(=O)OCc1ccccc1)C(N)=O (stereo not given) (Cbz-Cys(Bn)-Val-NH2; configuration not given here),-0.9% (inactive)
14,C#CCC1CCCC/C1=N\Nc1ccc([N+](=O)[O-])cc1[N+](=O)[O-] (stereo not given),4.4% (inactive)
15,COc1cc(O)c2c(c1)C(=O)C1=C(C2=O)C(O)C[C@@](C)(O)C1 (stereo not given in full),91.2% (active)
16,CSc1ccc(NC(=O)Nc2ccccc2F)cc1,39.5% (inactive)
17,CN(C)CC1CCC/C(=C\c2ccccc2)C1=O (stereo not given),38.5% (inactive)
18,O=C1CSC(c2cccc(O)c2)N1c1nncs1 (stereo not given),14.2% (inactive)
19,CC(C)C(C)(C)C(N)=O,19.6% (inactive)
20,NC(N)=NOCC(=O)O,3.95% (inactive)

row,Structure (SMILES),growth inhibition
1,OCC(O)COc1cccc2cccnc12 (stereo not given),11.2% (inactive)
2,O=C(O)c1ccccc1NC(=O)C1CCCCC1,-6.55% (inactive)
3,CSC1=C(C#N)C(=O)N(c2ccc(C)cc2)C(=O)C1C#N (stereo not given),5.5% (inactive)
4,CNC1C(O)C(OC2C(N)CC(N)C(OC3OC(CN)C(O)C(O)C3O)C2O)OCC1(C)O (stereo not given),9.9% (inactive)
5,CCC1c2c(cc(=O)[nH]c2O)C(=O)N1Cc1ccccc1 (stereo not given),1.15% (inactive)
6,CCCCNS(=O)(=O)c1n[nH]c(=O)[nH]c1=O,-38% (inactive)
7,CC(C)CCNCCC(C)C,-14.9% (inactive)
8,N#C/C(=C\c1ccccc1)c1cccc(Br)c1,48.1% (inactive)
9,COc1ccc(S(=O)Cc2cc(OC)c(OC)c(OC)c2)cc1 (stereo not given),-14.3% (inactive)
10,C/C(CC(=O)Nc1ccc(Cl)c(Cl)c1)=N/NC(=O)C[N+](C)(C)C,-14.8% (inactive)
11,O=C(O)c1cc(Cl)ccc1-c1ccc(Cl)cc1C(=O)Nc1ccc2c(c1)Cc1ccccc1-2,85.3% (active)
12,Cc1ccc(S(=O)(=O)C/C(=N\Nc2ccc([N+](=O)[O-])cc2[N+](=O)[O-])c2ccccc2)cc1,-0.25% (inactive)
13,CC(=O)OC[C@@H](COC(=O)/C=C/c1ccc(O)cc1)OC1OC(CO)C(O)C(O)C1O (stereo not given in full),-17.1% (inactive)
14,COc1ccc(C(=O)c2ccc(OC)cc2)cc1,1.6% (inactive)
15,CCN(CC)CCN1C(=O)C2C3C=CC(C3)C2C1=O (stereo not given),-3.25% (inactive)
16,C/C=C(/C)C(C#N)(CCC)C(=O)OCC (stereo not given),-9.85% (inactive)
17,CCN(CC)C(=O)c1cccc(C(=O)N(CC)CC)n1,21.4% (inactive)
18,CCN(CC)Cc1cc(NC(C)=O)ccc1O,-4.95% (inactive)
19,NC(N)=N/N=C(\c1ccc(Cl)cc1)C1CC1,-65.3% (inactive)
20,CC(=O)N(C(C)=O)c1cc2c3c(c1)CCCN3CCC2,-16.1% (inactive)

# Experiment: NCI Yeast Anticancer Drug Screen. Data for the mlh1 rad18 strain (AID 175)
# Settings: S. cerevisiae mlh1 rad18 strain growth inhibition; at 50.0 µM; active compounds read high
# Method in brief: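 Read-out is yeast growth inhibition, calculated against vehicle-only controls. The compound was applied to a strain engineered with DNA damage repair alterations.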
row,Structure (SMILES),growth inhibition
1,CC(=O)OC/C=C(\C)CC(/C=C(C)/C=C/C1=C(C)CCCC1(C)C)S(=O)(=O)c1ccccc1 (stereo not given),-5.15% (inactive)
2,O=c1nc(/C=C/c2ccccc2Cl)cc2n1CCN2CCO,-10.2% (inactive)
3,CCC(=O)Oc1cccc2ccccc12,-8.05% (inactive)
4,Cc1ccc(C)c(NC(=O)Oc2ccc(Br)cc2Br)c1,18.1% (inactive)
5,CC1CCCC2C(=O)OC(=O)C12 (stereo not given),-11.4% (inactive)
6,CNNCCCC(=O)NC(C)C,7.85% (inactive)
7,CSc1ccccc1N1C(=O)CSC1=S,22.2% (inactive)
8,CC(C)([NH-])C[NH-].[Cl][Pt+2][Cl],5.1% (inactive)
9,O=[N+]([O-])c1ccc(S(=O)(=O)/N=C/c2ccccc2)cc1,12.3% (inactive)
10,O=C(O)CNCc1ccccc1,-15.3% (inactive)
11,CCOC(=O)C(Cc1cn(C(C)=O)c2ccccc12)P(=O)(OCC)OCC (stereo not given),-27% (inactive)
12,O=C1CCC2=NCc3c(ccc4ccccc34)N12,-4% (inactive)
13,CC(C)C(NC(=O)C(CSCc1ccccc1)NC(=O)OCc1ccccc1)C(N)=O (stereo not given) (Cbz-Cys(Bn)-Val-NH2; configuration not given here),30.6% (inactive)
14,C#CCC1CCCC/C1=N\Nc1ccc([N+](=O)[O-])cc1[N+](=O)[O-] (stereo not given),4.1% (inactive)
15,COc1cc(O)c2c(c1)C(=O)C1=C(C2=O)C(O)C[C@@](C)(O)C1 (stereo not given in full),90% (active)
16,CSc1ccc(NC(=O)Nc2ccccc2F)cc1,-9.15% (inactive)
17,CN(C)CC1CCC/C(=C\c2ccccc2)C1=O (stereo not given),16.7% (inactive)
18,O=C1CSC(c2cccc(O)c2)N1c1nncs1 (stereo not given),15.2% (inactive)
19,CC(C)C(C)(C)C(N)=O,0.95% (inactive)
20,NC(N)=NOCC(=O)O,-16.1% (inactive)

row,Structure (SMILES),growth inhibition
1,OCC(O)COc1cccc2cccnc12 (stereo not given),8.3% (inactive)
2,O=C(O)c1ccccc1NC(=O)C1CCCCC1,14.5% (inactive)
3,CSC1=C(C#N)C(=O)N(c2ccc(C)cc2)C(=O)C1C#N (stereo not given),20.3% (inactive)
4,CNC1C(O)C(OC2C(N)CC(N)C(OC3OC(CN)C(O)C(O)C3O)C2O)OCC1(C)O (stereo not given),20.6% (inactive)
5,CCC1c2c(cc(=O)[nH]c2O)C(=O)N1Cc1ccccc1 (stereo not given),-0.1% (inactive)
6,CCCCNS(=O)(=O)c1n[nH]c(=O)[nH]c1=O,-19.2% (inactive)
7,CC(C)CCNCCC(C)C,21.9% (inactive)
8,N#C/C(=C\c1ccccc1)c1cccc(Br)c1,-1% (inactive)
9,COc1ccc(S(=O)Cc2cc(OC)c(OC)c(OC)c2)cc1 (stereo not given),-23.7% (inactive)
10,C/C(CC(=O)Nc1ccc(Cl)c(Cl)c1)=N/NC(=O)C[N+](C)(C)C,-6.1% (inactive)
11,O=C(O)c1cc(Cl)ccc1-c1ccc(Cl)cc1C(=O)Nc1ccc2c(c1)Cc1ccccc1-2,94.9% (active)
12,Cc1ccc(S(=O)(=O)C/C(=N\Nc2ccc([N+](=O)[O-])cc2[N+](=O)[O-])c2ccccc2)cc1,18.7% (inactive)
13,CC(=O)OC[C@@H](COC(=O)/C=C/c1ccc(O)cc1)OC1OC(CO)C(O)C(O)C1O (stereo not given in full),-1.8% (inactive)
14,COc1ccc(C(=O)c2ccc(OC)cc2)cc1,-15.1% (inactive)
15,CCN(CC)CCN1C(=O)C2C3C=CC(C3)C2C1=O (stereo not given),-14.9% (inactive)
16,C/C=C(/C)C(C#N)(CCC)C(=O)OCC (stereo not given),11.3% (inactive)
17,CCN(CC)C(=O)c1cccc(C(=O)N(CC)CC)n1,24.7% (inactive)
18,CCN(CC)Cc1cc(NC(C)=O)ccc1O,2.3% (inactive)
19,NC(N)=N/N=C(\c1ccc(Cl)cc1)C1CC1,10% (inactive)
20,CC(=O)N(C(C)=O)c1cc2c3c(c1)CCCN3CCC2,-1.6% (inactive)
